# PubChem BioAssay (NCATS)
# Results filed as inconclusive are left out. A call without a number means that no potency is given here. Activity calls are given as the source filed them. Calls come from the whole dose curve; as a rule, active = well fitted inhibition curve with a large enough effect; inconclusive = small, poorly fitted or top-dose-only effect; inactive = flat fitted curve, though single readings scatter.
# Molecular target: Ubiquitin carboxyl-terminal hydrolase 1 (Homo sapiens) (UniProt O94782)
# Assay: Inhibitors of USP1/UAF1: Pilot qHTS (AID 504865);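 note: rhodamine fluorescence freed from ubiquitin-rhodamine substrate followed over time; top concentration of the series differs between compounds; nearly all actives have a fitted effect of over 35% in size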
# Conditions: purified USP1/UAF1, Ub-rhodamine cleavage fluorescence; series mostly up to 114 µM
# In short: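 USP1/UAF1 complex at 1 nM preincubated 15 min at room temperature with compound, then Ub-Rho substrate added at 150 nM final. Fluorescence (480/540 nm) read kinetically in 50 mM HEPES pH 7.8, 0.5 mM EDTA, 1 mM TCEP, 0.1 mg/ml BSA, 0.01% Tween-20.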
# Chain of Ubiquitin carboxyl-terminal hydrolase 1 (Homo sapiens) (O94782 whole entry, looked up): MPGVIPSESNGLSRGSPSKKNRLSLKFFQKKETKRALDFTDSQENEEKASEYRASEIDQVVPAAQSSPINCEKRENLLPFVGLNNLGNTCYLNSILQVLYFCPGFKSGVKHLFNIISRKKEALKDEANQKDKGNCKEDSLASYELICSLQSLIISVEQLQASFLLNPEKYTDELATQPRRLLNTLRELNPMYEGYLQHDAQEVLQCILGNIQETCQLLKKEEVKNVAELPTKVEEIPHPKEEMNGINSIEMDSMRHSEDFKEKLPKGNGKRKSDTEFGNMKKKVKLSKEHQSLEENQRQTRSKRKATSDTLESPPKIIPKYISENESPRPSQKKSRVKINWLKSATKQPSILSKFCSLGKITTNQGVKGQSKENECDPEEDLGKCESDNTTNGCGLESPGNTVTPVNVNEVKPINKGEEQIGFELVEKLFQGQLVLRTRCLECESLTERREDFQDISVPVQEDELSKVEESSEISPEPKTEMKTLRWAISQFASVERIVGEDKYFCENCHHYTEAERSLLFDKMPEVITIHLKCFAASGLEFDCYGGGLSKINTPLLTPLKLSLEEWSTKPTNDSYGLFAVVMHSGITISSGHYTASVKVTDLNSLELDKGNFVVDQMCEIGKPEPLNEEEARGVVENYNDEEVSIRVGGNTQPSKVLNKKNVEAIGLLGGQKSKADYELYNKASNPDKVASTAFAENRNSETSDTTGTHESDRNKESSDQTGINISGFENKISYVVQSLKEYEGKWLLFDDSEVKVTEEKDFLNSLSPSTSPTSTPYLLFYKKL
row,SMILES,Potency
1,COc1cc2[nH]c(=O)[nH]c(=O)c2cc1OC,inactive
2,O=c1cc[nH]c(=O)[nH]1,inactive
3,CC(=O)NC(Cc1ccccc1)C(=O)O (centres undefined),inactive
4,C[C@H](N)[C@H](O)c1cccc(O)c1,inactive
5,Cc1c(Cl)cccc1Nc1ccccc1C(=O)O,inactive
6,NS(=O)(=O)c1cc2c(cc1Cl)NC(CSCc1ccccc1)=NS2(=O)=O,inactive
7,[O-][n+]1cccc(CO)c1,inactive
8,O=c1[nH]c(=O)c2[nH]c(=O)[nH]c2[nH]1,inactive
9,CCOc1ccc2ccccc2c1C(=O)N[C@@H]1C(=O)N2[C@@H]1SC(C)(C)[C@@H]2C(=O)O,inactive
10,CN1CCOC(c2ccccc2)c2ccccc2C1 (centres undefined),inactive
11,CC[C@@]1(c2ccccc2)NC(=O)N(C)C1=O,inactive
12,CCCCCCCCCCCCCCCCCCOCC(O)CO (centres undefined),inactive
13,CC(C)(C)C(=O)NCCCC(=O)O,inactive
14,NC(=O)NC(=O)Cc1ccccc1,inactive
